According to PubChem BioAssay AID624330 (Southern Research Specialized Biocontainment Screening …, 2012):
Hit rate of the full screen: of about 340,000 compounds, about 2,100 (0.62%) were called active.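 The calls were made as follows: active = first-screen hits whose inhibition reached a set limit at any dose in the follow-up dose series; inconclusive = inhibition above the set first-screen limit but never retested; inactive = the rest.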 Only a sample is shown. Entries with a potency or affinity are not part of this list.

Molecular target: Rac GTPase-activating protein 1 (Homo sapiens) (UniProt Q9H0H5)
Test: MgcRacGAP GTPase-activating activity inhibitors, confirmation, biochemical, ADP Hunter fluorescence, primary and confirmatory (AID 624330);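 also: fluorescence reports GDP produced by GAP-driven GTP hydrolysis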
Conditions: MgcRacGAP-stimulated Rac1 GTP hydrolysis, at 30 µM, hits give high values, GST-tagged Rac1 F28L mutant substrate

Sequence of Rac GTPase-activating protein 1 (Homo sapiens) (Q9H0H5 whole entry, looked up): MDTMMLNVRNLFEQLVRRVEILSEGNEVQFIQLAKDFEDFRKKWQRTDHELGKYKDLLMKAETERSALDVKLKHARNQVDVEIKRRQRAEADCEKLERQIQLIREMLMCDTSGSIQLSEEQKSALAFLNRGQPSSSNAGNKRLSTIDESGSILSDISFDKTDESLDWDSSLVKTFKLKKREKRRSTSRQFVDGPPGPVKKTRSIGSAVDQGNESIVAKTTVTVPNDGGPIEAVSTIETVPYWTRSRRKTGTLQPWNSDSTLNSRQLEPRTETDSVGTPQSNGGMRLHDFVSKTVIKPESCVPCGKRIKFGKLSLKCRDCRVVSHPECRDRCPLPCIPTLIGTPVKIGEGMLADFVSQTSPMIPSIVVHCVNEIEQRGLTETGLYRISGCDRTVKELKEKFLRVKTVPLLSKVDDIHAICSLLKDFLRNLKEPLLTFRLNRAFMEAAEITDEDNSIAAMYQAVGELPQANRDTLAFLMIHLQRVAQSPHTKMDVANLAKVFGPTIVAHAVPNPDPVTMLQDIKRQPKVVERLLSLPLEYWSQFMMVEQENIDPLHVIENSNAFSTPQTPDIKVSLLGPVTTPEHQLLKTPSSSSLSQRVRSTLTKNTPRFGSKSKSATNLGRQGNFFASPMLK

inhibition, inactive:
COc1ccc(N(C(=O)/C=C/c2ccccc2)C2=CC3CCC(C2)N3C)cc1 (stereo not drawn) 1.64%
COc1cc2[nH]c(C(=O)N3CCC(Cc4ccccc4)CC3)cc2c(OC)c1OC 4.96%
Cc1ccc(-n2nc(C)c3c2OC(N)=C(C#N)C3c2ccc(F)cc2)cc1 (stereo not drawn) 6.17%
Cc1c(C(=O)N/N=C/c2cccs2)nc2ccccn12 4.8%
CC(C)(C)N1C(=O)c2ccc(C(=O)Nc3cc(C(=O)O)cc(C(=O)O)c3)cc2C1=O 13.1%
Cc1cc(N)ccc1NC(=O)c1ccccc1 6.01%
CC(C)CN1C(=O)c2ccc(C(=O)Nc3ccc(O)cc3C(=O)O)cc2C1=O 15.1%
CC(C)(C)N1C(=O)c2ccc(C(=O)Nc3ccc(C(=O)O)cc3)cc2C1=O 1.96%
CCN1C(=O)c2ccc(C(=O)Nc3c(C)cc(C)cc3C)cc2C1=O -2.89%
Cc1ccc(C(=O)Nc2ccc(O)cc2C(=O)O)cc1 14.9%
Cc1ccc(N2C(=O)c3ccc(C(=O)N4CCOCC4)cc3C2=O)cc1C -11.3%
O=C(COC(=O)c1ccc(O)cc1O)c1ccc(Cl)cc1 2.91%
CCCOP(=O)(c1ccc(N(C)C)cc1)C(O)c1ccccc1OC (stereo not drawn) 4.57%
Nc1ccc2c(c1)C(=O)c1ccc(N)cc1-2 22.8%
Nc1ccc2c(c1)C(=O)c1ccccc1-2 18.2%
Nc1cc2c(cc1Cl)-c1ccc(Cl)cc1C2=O 3.85%
Nc1ccc2c(c1)C(=O)c1cc(Cl)c(Cl)cc1-2 7.4%
CCOC(=O)C1CCN(CCC(=O)Nc2ccccc2)CC1 12.6%
Cc1cccc(NC(=S)NCc2cccs2)c1 9.05%
COc1cc(C(=O)N[C@@H](Cc2c[nH]c3ccccc23)C(=O)O)cc(OC)c1OC 1.53%
O=C(/C=C/c1ccc(F)cc1)NC(Cc1c[nH]c2ccccc12)C(=O)O (stereo not drawn) -4.83%
Cc1nn(-c2ccccc2)c(NC(=O)c2cccs2)c(-c2ccccc2)c1=O 0.27%
Cc1cccc(NC(=O)N2CCCCCC2)c1 4.32%
CCc1cc2c(SCc3ccc(C(=O)OC)o3)ncnc2s1 7.63%
CC(=O)NN1C(=O)/C(=C\c2ccc(Cl)cc2)SC1=S 7.77%
CC(=O)NN1C(=O)/C(=C\c2ccc(C)cc2)SC1=S 9.68%
O=C1/C(=C\c2ccc(O)cc2)SC(=S)N1c1cccnc1 2.66%
COc1cc(/C=C2\SC(=S)N(Nc3ccccc3)C2=O)cc(OC)c1OC 11.2%
O=C1/C(=C\c2ccc(O)cc2)SC(=S)N1Cc1ccccc1 10.6%
CCOc1cc(/C=C2\SC(=S)N(Nc3ccccc3)C2=O)ccc1O 11.1%
COc1cccc(/C=C2\SC(=S)N(NC(=O)c3ccncc3)C2=O)c1 15.5%
O=C(NN1C(=O)/C(=C/c2cccs2)SC1=S)c1ccncc1 8.88%
N/C(=N\OC(=O)Cc1ccc(-c2ccccc2)cc1)c1cccnc1 5.49%
CCNC(=S)N1C2CCC1CC(NC(=O)NC1CCCCC1)C2 (stereo not drawn) 1.32%
c1ccc(-n2ncc3c(N4CCN(CCOc5cccc6ccccc56)CC4)ncnc32)cc1 -0.49%
CCCCOC(=O)c1cc(Cl)c(O)c(OC)c1 13.4%
CC(NC(=O)c1ccc(F)cc1)c1ccc(F)cc1 (stereo not drawn) 4.7%
O=C(Nc1ccccc1)C(Cc1ccccc1)c1ccccc1 (stereo not drawn) -2.68%
CCOc1ccc(N2CC(C(=O)Nc3cc(OCC)c(N4CCOCC4)cc3OCC)CC2=O)cc1 (stereo not drawn) 2.59%
CCN1CCN(C(=O)C2(NC(=O)Nc3ccccc3Cl)CCCCC2)CC1 2.74%
O=c1ccc(-c2ccccc2)no1 1.17%
Cc1ccc(S(=O)(=O)CCC(=O)OCC(=O)Nc2cc(F)ccc2C)cc1 1.06%
CCOC(=O)CC1C(=O)NCCN1S(=O)(=O)c1cccc(C(F)(F)F)c1 (stereo not drawn) 7.16%
O=C(Nc1ncnc2sc3c(c12)CCCC3)c1ccncc1 -0.48%
O=C(NN1C(=O)/C(=C/c2ccc(O)cc2)SC1=S)c1cccc(O)c1 30.8%
O=C(O)c1ccc(/C=C2\SC(=S)N(NC(=O)c3ccccc3)C2=O)cc1 8.51%
Cc1ccc(/C=C2\SC(=S)N(CCC(=O)NNC(=O)c3ccc(O)cc3)C2=O)cc1 6.6%
COc1cc(/C=C2\SC(=S)N(NC(=O)c3ccccc3OC)C2=O)ccc1O 8.13%
O=C(NN1C(=O)/C(=C/c2cccc(O)c2)SC1=S)c1ccccc1O 5.04%
O=C(CCCN1C(=O)/C(=C\c2ccccc2)SC1=S)Nc1ccc(O)cc1C(=O)O 12.8%
CCOC(=O)CSc1nc2cc(S(=O)(=O)Nc3ccccc3OC)ccc2o1 5.81%
Clc1cccc(CSc2ncnc3c2ncn3C2CCCCO2)c1 (stereo not drawn) 2.71%
NS(=O)(=O)c1ccc(CCNC(=O)CN2CCN(Cc3cccc4ccccc34)CC2)cc1 3.28%
O=C(O)/C=C/c1ccc([N+](=O)[O-])o1 12.4%
O=C1NC(=S)S/C1=C\c1cccc([N+](=O)[O-])c1 11.9%
Cc1cc2[nH]c3ccccc3c2cn1 17%
COC(=O)c1c(NC(=O)C2CCCCC2)sc2c1CCN(C(C)C)C2 8.85%
O=C(c1ccccc1)N1CCN(CC(O)COc2ccc(Br)cc2)CC1 (stereo not drawn) 1.08%
Cc1cccc(C)c1OCC(O)CN1CCN(C(=O)c2ccccc2)CC1 (stereo not drawn) -23.8%
CCOC(=O)N1CCN(CC(O)COc2c(C)cc(C)cc2C)CC1 (stereo not drawn) 3.3%
COc1cccc(OCC(O)CN2CCOCC2)c1 (stereo not drawn) 6.97%
CC(=O)N1CCN(CC(O)COc2ccc(OCc3ccccc3)cc2)CC1 (stereo not drawn) 3.99%
CCN1CCN(CC(O)COc2cccc(OC)c2)CC1 (stereo not drawn) 8.83%
